Compound activity as filed in PubChem.
HGIII-sPLA2 inh: Inhibits HGIII-sPLA2 liposome hydrolysis, primary screen; Q9NZ20; QFRET BODIPY PC-A2 liposome hydrolysis, fluorescence; inhibition, % at 12.2 µM; 370,000 tested, 0.56% active;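 active = inhibition above mean plus 3 SD of compounds lying within the high and low control bounds, cut at about 19% in these data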;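 also: 0% = median of test compound wells and 100% = no enzyme DMSO wells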
Rtt109 HAT inh: inhibitors of Candida albicans Rtt109/Vps75 histone acetyltransferase; Q5AAJ8; purified Rtt109/Vps75, ThioGlo CoA-SH fluorescence, 4 h; inhibition, % at 34.9 µM; 330,000 tested, 0.16% active; AID 540336;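 active = inhibition of at least 50% in every replicate; inconclusive = best replicate reaches 50% inhibition but some replicates fall short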
Cardio protect: myocardial damage modulation in H9c2 cells; H9c2 cardiomyocytes, H2O2 injury protection, ATPLite, 2 h; protection from H2O2 cell death, % at 20 µM; 360,000 tested, 0.63% active;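 active = compounds giving at least 50% protection of heart cells from peroxide-induced death in the single-dose screen, raw or plate-pattern-corrected value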;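 also: 0% = DMSO wells with peroxide and 100% = DMSO wells without peroxide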
DAGLB inhibitor: diacylglycerol lipase beta (human) inhibition. Q8NCG7. AID 504411. inhibition, % at 5.17 µM. HEK293T DAGLB membrane lysate, EnzChek fluorogenic substrate. 340,000 tested, 0.059% active; in the data active = inhibition above about 34%;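 also: 0% = enzyme with vehicle and 100% = wells lacking enzyme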
Myeloid diff MLP: compounds promoting myeloid differentiation. ER-HoxA9 myeloid progenitors, lysozyme-GFP differentiation, flow cytometry. calls only at 10 µM. 360,000 tested, 1% active. AID 624256;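 active = normalized GFP-positive differentiation at or above the plate's own cutoff, the solvent-only control mean plus 3 SD; inconclusive = no clear call, values can overlap the other calls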;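 also: cells exposed to compound for four days before flow analysis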
ABHD5 PLIN5 PPI: inhibitors of human ABHD5-perilipin-5 interaction; inhibition, % at 4 µM; 360,000 tested, 0.78% active; Split G. princeps luciferase complementation, luminescence, 4 h; AID 602281; Q00G26+Q8WTS1;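 active = inhibition above the mean inhibition across every tested compound plus 3 SD, cut at about 22% in these data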;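 also: 0% = DMSO only wells and the 100% control is not disclosed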
Target sequence (Q00G26 whole entry, looked up): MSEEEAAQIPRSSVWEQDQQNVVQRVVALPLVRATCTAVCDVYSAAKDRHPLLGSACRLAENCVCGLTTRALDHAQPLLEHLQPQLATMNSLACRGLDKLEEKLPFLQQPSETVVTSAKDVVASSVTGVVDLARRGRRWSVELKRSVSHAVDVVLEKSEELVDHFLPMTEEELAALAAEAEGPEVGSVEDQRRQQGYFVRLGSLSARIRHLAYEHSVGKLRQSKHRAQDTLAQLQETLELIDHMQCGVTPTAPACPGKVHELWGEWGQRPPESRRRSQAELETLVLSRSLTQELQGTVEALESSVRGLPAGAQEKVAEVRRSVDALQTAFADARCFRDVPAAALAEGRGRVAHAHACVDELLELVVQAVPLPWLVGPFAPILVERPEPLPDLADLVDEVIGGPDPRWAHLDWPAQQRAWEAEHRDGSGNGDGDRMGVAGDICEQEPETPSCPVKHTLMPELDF
Target sequence (Q8WTS1 whole entry, looked up): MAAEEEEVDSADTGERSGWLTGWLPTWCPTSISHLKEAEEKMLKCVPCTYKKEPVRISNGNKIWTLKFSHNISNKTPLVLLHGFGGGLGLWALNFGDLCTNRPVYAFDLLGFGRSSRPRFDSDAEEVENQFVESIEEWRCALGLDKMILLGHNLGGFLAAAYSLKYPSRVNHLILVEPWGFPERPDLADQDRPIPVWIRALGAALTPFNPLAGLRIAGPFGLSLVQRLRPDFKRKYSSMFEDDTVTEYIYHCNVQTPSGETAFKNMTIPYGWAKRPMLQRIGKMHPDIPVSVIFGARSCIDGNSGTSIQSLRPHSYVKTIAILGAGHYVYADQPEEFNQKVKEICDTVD
* = called active by the depositor; i = inactive; ? = inconclusive; · = not tested or not shown; + = active, no number. In the library only some 2.9% were active in any assay of this set; here they are far more common.

SMILES	HGIII-sPLA2 inh	Rtt109 HAT inh	Cardio protect	DAGLB inhibitor	Myeloid diff MLP	ABHD5 PLIN5 PPI
O=C(CCl)Nc1cccc(S(=O)(=O)NC2=NCCCCC2)c1	2.8	5.4	-8.5	-2.7	i	23.1*
Cc1nc2ccccn2c1C(=O)NCc1cccnc1	3.2	0.2	0.8	0.2	i	3.2
C=CCn1c(SCC(=O)NCCCC)nc2scc(-c3ccco3)c2c1=O	-10.8	47.4	21.8	2.6	i	39.7*
CCOc1ccc(N=Nc2ccc(O)c3ncccc23)cc1	-1.9	-0.6	27.1	1.1	·	3.2
CCCOC(=O)c1c(NC(=O)C2C3C=CC(C3)C2C(=O)O)sc2c1CCC(C)C2 (centres undefined)	-26.6	0.2	-6.1	13.8	i	-5.5
CCc1nnc(SCC(=O)Nc2ccc3ccccc3c2)n1N	-2.4	-4.3	7.6	-0.3	i	-1.0
CCc1ccc(C(=O)CSc2ncn[nH]2)cc1	-22.6	+	-0.1	0.0	i	-5.5
FC(F)(F)c1cc(Cl)c2nc(-c3ccco3)c(Cc3ccccc3C(F)(F)F)n2c1	12.9	·	·	·	i	50.6*
CC(=O)Nc1nc(-c2ccccc2)cc(-c2ccco2)c1C#N	-2.7	-9.4	10.2	1.1	i	3.0
COC(=O)C1=CNC=C(C(=O)OC)C1c1ccccc1Cl	0.1	-284.9	-7.9	-2.4	i	-2.0
COc1cc(-c2cc(NC(C)=O)c3ncc(-c4cc(OC)c(OC)c(OC)c4)n3c2)cc(OC)c1OC	5.4	·	66.2*	·	i	7.7
Cc1c(C(c2ccccc2Br)c2c(C)n(C)n(-c3ccccc3)c2=O)c(=O)n(-c2ccccc2)n1C	1.4	-3.1	-0.2	-0.2	i	1.7
COc1ccc(C2=CC(=O)C=CC2=O)cc1	·	103.6*	·	·	·	·
CCOC(=O)c1ccccc1NC(=O)Cn1cnc2c(cnn2-c2ccc(F)cc2)c1=O	-0.4	12.3	-7.2	3.3	·	-1.9
CN=C1NC(C)(C)C2CCC(C)(CC2)S1	11.4	4.8	3.0	-3.7	+	0.9
COC(=O)c1ccc(NCc2c(O)ccc(O)c2Br)cc1Cl	34.4*	-5.5	27.5	-0.2	i	-4.1
O=C1Nc2ccccc2Oc2cc([N+](=O)[O-])cc(Oc3ccccc3)c21	-0.4	-3.9	-18.2	-3.3	+	-6.4
COc1ccc(NS(=O)(=O)c2cc(NC(=O)Cc3n[nH]c(=O)c4ccccc34)ccc2OC)cc1	-18.0	-7.0	70.5*	1.9	i	4.6
CSc1nc2ccc(NC(=O)C3CC(=O)N(Cc4ccccc4)C3)cc2s1 (centres undefined)	-32.4	12.5	-2.5	4.2	+	2.5
Cc1ccc(Cn2cc(CN3CC(N4CCN(CCO)CC4)CS3(=O)=O)nn2)cc1 (centres undefined)	4.2	·	·	·	i	-0.1
OCc1nc2ccccc2n1CC(O)Cn1ccc2ccccc21 (centres undefined)	-13.9	7.5	-16.3	1.1	i	6.8
COc1cccc(OCc2cc(/C=N/Nc3ccc(C(=O)O)cc3)ccc2OC)c1	-1.0	50.3*	1.5	2.7	i	2.5
COC(=O)c1c(C)[nH]c(C(=O)CC#N)c1C	-10.9	1.6	-1.1	5.9	+	-5.5
COc1ccc(CNC(=O)c2sc(=O)n(Cc3cc(C(C)=O)ccc3OC)c2C)cc1	3.6	·	6.1	·	i	-0.5
COc1cccc(C(=O)Oc2ccc(/C=N/Nc3ccc(C(=O)O)cc3)cc2OC)c1	-64.2	18.1	1.2	3.3	i	-8.1
O=S(=O)(c1ccc2oc(=S)[nH]c2c1)N1CCCCC1	5.7	8.6	-6.7	1.6	+	2.0
COCCN1C(=O)/C(=C/c2ccc(N3CCCC3)cc2C)SC1=S	-4.5	-10.5	-9.3	-13.2	+	-0.4
